Source: publication PMC5540273 (PLoS ONE, 2017)

Experiments:
Conditions in all cases: concentration: 1 μM, replicates: in singlicate; n = 1
[1] = test system: RIOK1
[2] = test system: RIOK2
[3] = test system: RIOK3
[4] = test system: RIPK1
[5] = test system: RIPK2
[6] = test system: RIPK4
[7] = test system: RIPK5
[8] = test system: ROCK1
[9] = test system: ROCK2
[10] = test system: ROS1
[11] = test system: RPS6KA4(Kin.Dom.1-N-terminal)
[12] = test system: RPS6KA4(Kin.Dom.2-C-terminal)
[13] = test system: RPS6KA5(Kin.Dom.1-N-terminal)
[14] = test system: RPS6KA5(Kin.Dom.2-C-terminal)
[15] = test system: T1, RSK1(Kin.Dom.1-N-terminal)
T1 construct: gene RPS6KA1

[16] = test system: T2, RSK1(Kin.Dom.2-C-terminal)
T2 construct: gene RPS6KA1

[17] = test system: T3, RSK2(Kin.Dom.1-N-terminal)
T3 construct: gene RPS6KA3

[18] = test system: T4, RSK2(Kin.Dom.2-C-terminal)
T4 construct: gene RPS6KA3

[19] = test system: T5, RSK3(Kin.Dom.1-N-terminal)
T5 construct: gene RPS6KA2

[20] = test system: T6, RSK3(Kin.Dom.2-C-terminal)
T6 construct: gene RPS6KA2
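Further: KINOMEscan kinase panel screen.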

Cc1cccc(Nc2nc(NCCN)ncc2C(N)=O)c1 [GSK1292139]
%Inh [1]: 89% | %Inh [2]: 3% | %Inh [3]: 90.2% | %Inh [4]: 20% | %Inh [5]: 0% | %Inh [6]: 81% | %Inh [7]: 14% | %Inh [8]: 82% | %Inh [9]: 81% | %Inh [10]: 19% | %Inh [11]: 12% | %Inh [12]: 0% | %Inh [13]: 0% | %Inh [14]: 29% | %Inh [15]: 20% | %Inh [16]: 31% | %Inh [17]: 46% | %Inh [18]: 7% | %Inh [19]: 18% | %Inh [20]: 1%

CCNc1nccc(-c2c(-c3ccc(F)cc3)ncn2C2CCN(C)CC2)n1
%Inh [1]: 10% | %Inh [2]: 0% | %Inh [3]: 29% | %Inh [4]: 8% | %Inh [5]: 36% | %Inh [6]: 0% | %Inh [7]: 0% | %Inh [8]: 0% | %Inh [9]: 0% | %Inh [10]: 0% | %Inh [11]: 0% | %Inh [12]: 0% | %Inh [13]: 0% | %Inh [14]: 8% | %Inh [15]: 5% | %Inh [16]: 50% | %Inh [17]: 9% | %Inh [18]: 15% | %Inh [19]: 6% | %Inh [20]: 10%

Cl.Cl.NC(CNC(=O)c1cc(Br)c(-c2ccnc3[nH]ccc23)s1)c1ccccc1 (stereo not shown) [GSK1322949]
%Inh [1]: 100% | %Inh [2]: 88% | %Inh [3]: 98% | %Inh [4]: 21% | %Inh [5]: 0% | %Inh [6]: 34% | %Inh [7]: 18% | %Inh [8]: 99.6% | %Inh [9]: 99.9% | %Inh [10]: 51% | %Inh [11]: 37% | %Inh [12]: 62% | %Inh [13]: 37% | %Inh [14]: 33% | %Inh [15]: 10% | %Inh [16]: 26% | %Inh [17]: 37% | %Inh [18]: 22% | %Inh [19]: 14% | %Inh [20]: 14%

COc1cc(Nc2nccc(N3CCC(NC(=O)Nc4ccc5c(c4)OCO5)C3)n2)cc(OC)c1OC (stereo not shown) [GSK1379766]
%Inh [1]: 79% | %Inh [2]: 0% | %Inh [3]: 81% | %Inh [4]: 0% | %Inh [5]: 19% | %Inh [6]: 62% | %Inh [7]: 0% | %Inh [8]: 25% | %Inh [9]: 44% | %Inh [10]: 36% | %Inh [11]: 0% | %Inh [12]: 0% | %Inh [13]: 1% | %Inh [14]: 18% | %Inh [15]: 22% | %Inh [16]: 2% | %Inh [17]: 5% | %Inh [18]: 0% | %Inh [19]: 10% | %Inh [20]: 5%

COc1cccc(CC(=O)N2CCc3cc(-c4cn(C)c5ncnc(N)c45)ccc32)c1 [GSK2608899]
%Inh [1]: 20% | %Inh [2]: 20% | %Inh [3]: 17% | %Inh [4]: 100% | %Inh [5]: 35% | %Inh [6]: 0% | %Inh [7]: 58% | %Inh [8]: 23% | %Inh [9]: 5% | %Inh [10]: 9% | %Inh [11]: 28% | %Inh [12]: 0% | %Inh [13]: 1% | %Inh [14]: 11% | %Inh [15]: 21% | %Inh [16]: 27% | %Inh [17]: 16% | %Inh [18]: 17% | %Inh [19]: 22% | %Inh [20]: 20%

CSc1ccc(NC2=C(c3ccc(Cl)cc3)C(=O)NC2=O)cc1 [SB-317658]
%Inh [1]: 3% | %Inh [2]: 0% | %Inh [3]: 20% | %Inh [4]: 0% | %Inh [5]: 0% | %Inh [6]: 16% | %Inh [7]: 7% | %Inh [8]: 38% | %Inh [9]: 0% | %Inh [10]: 3% | %Inh [11]: 28% | %Inh [12]: 0% | %Inh [13]: 2% | %Inh [14]: 30% | %Inh [15]: 6% | %Inh [16]: 0% | %Inh [17]: 11% | %Inh [18]: 0% | %Inh [19]: 0% | %Inh [20]: 0%

Cc1cc(-c2ccnc(Nc3cccc(C#N)c3)n2)cc(C)c1O [GSK1440913]
%Inh [1]: 100% | %Inh [2]: 91.7% | %Inh [3]: 97.9% | %Inh [4]: 53% | %Inh [5]: 28% | %Inh [6]: 37% | %Inh [7]: 8% | %Inh [8]: 0% | %Inh [9]: 0% | %Inh [10]: 64% | %Inh [11]: 0% | %Inh [12]: 0% | %Inh [13]: 0% | %Inh [14]: 0% | %Inh [15]: 12% | %Inh [16]: 17% | %Inh [17]: 5% | %Inh [18]: 0% | %Inh [19]: 26% | %Inh [20]: 21%

N#Cc1cnc2cc(-c3cnc(CNCCN4CCOCC4)s3)ccc2c1Nc1ccc(Oc2ccccc2)cc1 [GW664114]
%Inh [1]: 15% | %Inh [2]: 0% | %Inh [3]: 29% | %Inh [4]: 0% | %Inh [5]: 26% | %Inh [6]: 21% | %Inh [7]: 81% | %Inh [8]: 0% | %Inh [9]: 2% | %Inh [10]: 0% | %Inh [11]: 41% | %Inh [12]: 0% | %Inh [13]: 76% | %Inh [14]: 28% | %Inh [15]: 91.7% | %Inh [16]: 32% | %Inh [17]: 79% | %Inh [18]: 1% | %Inh [19]: 78% | %Inh [20]: 16%
